Bioassay records from PubChem BioAssay.
HCMV inh – blocks human cytomegalovirus replication. activity change, negative = inhibition, % at 57.5 µM. AID 1259415. HFF cells, HCMV-luciferase reporter, 72 h; hits give low values. actives 4.5% (n = 410,000); in the data active = activity change below about -60%; inconclusive = no clear call, values can overlap the other calls; inactive = above about -39%
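Two-dose cell screen: HFF monolayers treated with compounds and infected with luciferase-expressing HCMV at 1 PFU/cell, 72 h at 37C, then lysed for luciferase measurement.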
Pf growth 96h – P. falciparum growth inhibition at 96 hours; P. falciparum luciferase reporter growth, 96 h; Potency, µM (highest dose often 28.7 µM), usual class: inhibitors; actives 6.9% (n = 320,000); AID 504834
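Compounds incubated with erythrocytes infected by luciferase-expressing P. falciparum (2% hematocrit, 0.05% parasitemia final) for 96 hours, 37 C in 5% CO2. Growth inhibition scored as decreased luciferase luminescence.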
Sm TGR block – inhibitors of Schistosoma mansoni thioredoxin glutathione reductase. AID 485364. purified TGR, DTNB reduction, TNB absorbance 405 nm. Potency, µM (highest dose often 114 µM), actives largely listed as inhibitors. Q962Y6. actives 3% (n = 360,000); also: nearly all actives have a fitted effect of over 60% in size
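First, TGR (20 nM dispensed) and NADPH were mixed with compound. Second, a 15 min room-temperature incubation followed. Third, further NADPH and then DTNB were added to start the reaction. Finally, TNB absorbance was monitored kinetically.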
SARS PLP yeast – blocks SARS-CoV papain-like protease in a yeast assay; S. cerevisiae expressing SARS-CoV PLpro, growth rescue; Potency, µM (highest dose often 32.9 µM), actives largely listed as activators; actives 0.19% (n = 330,000); AID 485353; calls by dose curve; also: nearly all actives have a fitted effect of over 55% in size
Pf growth 48h – inhibits P. falciparum growth in the first generation, 48 h | Potency, µM (doses to about 28.7 µM), most hits filed as inhibitors | actives 5.9% (n = 310,000) | P. falciparum luciferase growth in erythrocytes, 48 h
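Erythrocytes infected with P. falciparum carrying an integrated firefly luciferase reporter (2% hematocrit, 0.1% parasitemia final) were exposed to compounds in RPMI 1640 with 0.5% Albumax at 37 C, 5% CO2. Growth inhibition was scored as reduced luminescence.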
HCV inhibitor – inhibitors of hepatitis C virus infection; actives 3.4% (n = 340,000); Potency, µM (doses to about 41.8 µM), actives largely listed as inhibitors; Huh7.5.1 HCVcc-Cre infection, luciferase reporter, 44 h
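HCVcc-Cre virus at an moi near 0.5 was added right after compound to cells cultured 4 h from seeding (1,000 cells/well). Luciferase activity was determined 44 h later, 15 min after substrate addition at RT.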
Each line names hits and unclear results; the compound was inactive in the other large screens; ! = not active in a repeat. Hits are enriched below; roughly 15% of the tested compounds scored in any of these assays. Unless noted, calls follow the shape of the dose curve; as a rule, active = well fitted curve in the direction sought with a large enough effect; inconclusive = small, poorly fitted or top-dose-only effect, or another doubt; inactive = no such curve, though single readings can be large; an effect the other way counts as inactive or inconclusive.

CCCCC(CC)CNC(=O)C(=O)c1ccccc1NC(C)=O (centres undefined)	Pf growth 96h inconclusive, SARS PLP yeast inconclusive, Pf growth 48h inconclusive
O=C(O)CC12CC3CC(C1)CC(n1ncc(NCC4CCCO4)c(Cl)c1=O)(C3)C2 (centres undefined)	Sm TGR block 40µM
COc1ccc(OCC(=O)Nc2ccc(NC(=O)c3cccs3)c(OC)c2)cc1	Pf growth 48h inconclusive
Cc1ccc(NC(=O)COC(=O)c2ccc(CN3CCCC3=O)cc2)c(Cl)c1	none
CCOc1ccc(NC(=O)C23CC4CC(C2)CC(c2ccccc2)(C4)C3)cc1	Pf growth 96h 1.9µM, Pf growth 48h inconclusive, HCV inhibitor inconclusive
COc1ccc(NCc2nc3ccccc3n2CCOc2ccc(C)cc2)cc1	HCMV inh inconclusive, HCV inhibitor 8.9µM
COC(=O)c1ccc(C23CC4(C2)[C@H](CN(Cc2ccc(-c5ccccc5)cc2)[C@@H]4c2ccccc2)C3c2ccc(C(F)(F)F)cc2)cc1 (some centres undefined)	Pf growth 96h inconclusive, Pf growth 48h inconclusive
COc1cccc(NC(=S)N2CCN(S(C)(=O)=O)CC2)c1	Pf growth 96h 4.1µM
CC(=O)N1CCCc2cc(S(=O)(=O)N(C)Cc3ccccc3)ccc21	Pf growth 96h inconclusive, HCV inhibitor 35µM
Cc1c(-c2nsc(NC(=O)c3cccs3)n2)nnn1-c1ccc(Br)cc1	HCMV inh -92 (no result: Pf growth 96h, SARS PLP yeast, Pf growth 48h, HCV inhibitor)
CCC(O)CNc1nc(SC)nc2sc3c(c12)CCN(C)C3 (centres undefined)	none (no result: Pf growth 96h, Pf growth 48h)
O=C(Nc1ccccc1F)C(Cc1ccccc1)N1Cc2ccccc2C1=O (centres undefined)	none (no result: Pf growth 96h, SARS PLP yeast, Pf growth 48h, HCV inhibitor)
COc1ccccc1OCC(=O)NNC(=O)Nc1ccc(Cl)cc1	HCMV inh -64
CSc1nc2ccccc2n1CC(=O)Nc1c(C)n(C)n(-c2ccccc2)c1=O	Pf growth 96h 10µM
Cc1scc(C(=O)NCc2ccco2)c1-c1ccccc1	Sm TGR block inconclusive, Pf growth 48h inconclusive
Cc1cc(/C=C2\C(=O)NC(=O)N(Cc3ccccc3Cl)C2=O)c(C)n1-c1ccc(C(=O)O)cc1	Pf growth 96h 1.9µM, Sm TGR block inconclusive
Cc1ccc(C(=O)NCC(=O)OCC(=O)/C=C2\N(C)c3ccccc3C2(C)C)cc1C	none
Cc1cccc(-n2ncc3c2CCCC3NC(=O)Cn2cccn2)c1C (centres undefined)	none (no result: HCV inhibitor)
CCOC(=O)c1cc(C#N)c(N2CCN(C(=O)c3ccccc3)CC2)nc1C(F)(F)F	Pf growth 96h 10µM, Pf growth 48h inconclusive
CCOc1cc(C(=S)N2CCCC2)ccc1OCC(=O)Nc1c(C)cc(C)cc1C	Pf growth 48h 2.3µM, HCV inhibitor inconclusive
C/C(=N\NC(=S)NCc1ccccc1)c1ccc2ccccc2c1OC(F)F	Pf growth 96h inconclusive, HCV inhibitor 12.6µM
CCOC(=O)c1ccc(N=c2sc(C(=O)OC)cc(=O)n2CCCN2CCOCC2)cc1	Pf growth 96h 4.7µM!, Pf growth 48h inconclusive, HCV inhibitor inconclusive
COc1cc(OC)cc(C(=O)NC(C(=O)Nc2ccc3c(c2)OCO3)C(C)C)c1 (centres undefined)	Pf growth 48h inconclusive, HCV inhibitor inconclusive
Clc1ccccc1Cc1noc(CN2CCN3CCCC3C2)n1 (centres undefined)	Pf growth 96h 2.9µM, Pf growth 48h inconclusive
CCOc1ccccc1CN1CCC(n2nccc2NC(=O)C2CCCC2)CC1	Pf growth 48h 11.7µM, HCV inhibitor inconclusive
C[C@]12CC[C@H]3[C@@H](CC[C@@]45O[C@@H]4C(=O)C(C#N)C[C@]35C)[C@@H]1CC[C@@H]2O (some centres undefined)	Pf growth 48h inconclusive (no result: HCMV inh, Sm TGR block, SARS PLP yeast, HCV inhibitor)
COc1cc(NC(=S)N2CCN(S(=O)(=O)c3ccccc3)CC2)cc(OC)c1	HCMV inh inconclusive, Pf growth 48h inconclusive
O=C(NCCC1CCCCN1S(=O)(=O)c1ccc(F)cc1)C(=O)Nc1ccccc1 (centres undefined)	Pf growth 96h inconclusive
COc1ccc(OC)c(-n2c(-c3ccc(S(C)(=O)=O)cc3)cc(C=O)c2C)c1	Pf growth 96h inconclusive, Pf growth 48h 11.7µM
Cn1nc(C(F)(F)F)c(-c2cccc(C(F)(F)F)c2)c1NC(=O)c1cccnc1	HCMV inh -78, Pf growth 96h inconclusive, Pf growth 48h inconclusive
CC(=O)Nc1ccc2nc(CN3CCN(CC=C(C)C)C(CCO)C3)ccc2c1 (centres undefined)	Pf growth 96h inconclusive, Sm TGR block 20µM
Nc1ccc(NC(=O)c2ccco2)c(Cl)c1	none (no result: Sm TGR block)
O=C(Nc1ccc(N2CCOCC2)c(Cl)c1)c1ccc(Br)o1	Pf growth 48h inconclusive, HCV inhibitor 10µM
CCC(=O)N1CCN(c2ccccc2NC(=O)Cc2ccccc2)CC1	Pf growth 48h 10µM, HCV inhibitor inconclusive
COc1ccc(C2N=C(N)Nc3nc4ccccc4n32)c(OC)c1OC (centres undefined)	none (no result: Pf growth 96h, SARS PLP yeast, Pf growth 48h, HCV inhibitor)
NC(=O)C1C(=O)c2ccccc2C1(C[N+](=O)[O-])c1ccccc1 (centres undefined)	HCMV inh -101.1 (no result: Pf growth 96h, Sm TGR block, SARS PLP yeast, Pf growth 48h)
O=C(Nc1ccccc1)c1cccc(C(F)(F)F)c1	none
COc1ccccc1N1CCN(C(=O)CSc2ccc3c(C)cc(C)nc3n2)CC1	Pf growth 48h 10µM, HCV inhibitor inconclusive
Cc1oc2c(CN3CCCC3)c(O)ccc2c(=O)c1-c1ccc(Cl)cc1	Pf growth 48h inconclusive
Cc1cccc(N2CCN(C(=O)C3CCC(CNS(=O)(=O)c4cccs4)CC3)CC2)c1C (centres undefined)	HCMV inh -61, Pf growth 48h 5.2µM, HCV inhibitor 7.9µM
Cc1ccccc1/C=c1\s/c(=C\C(=O)C(C)(C)C)[nH]c1=O	Pf growth 96h inconclusive, HCV inhibitor 11µM (no result: Pf growth 48h)
COc1ccccc1C1=NNC(=Nc2cccc(S(=O)(=O)N(C)C)c2)SC1	HCMV inh -80.3, Pf growth 96h inconclusive, Pf growth 48h 1.85µM, HCV inhibitor 12.6µM
CCOc1ccccc1NC(=O)C1CCN(c2ccc(S(=O)(=O)N3CCCC3)cc2)CC1	Pf growth 48h 4.7µM, HCV inhibitor inconclusive
COc1ccc(CNS(=O)(=O)c2c(C(=O)N3CCCCCC3)c(C)n(C)c2C)cc1	Pf growth 96h 3.3µM
O=[N+]([O-])C(/C=C(/Cl)[N+](=O)[O-])=C(N1CCCCC1)N1CCCCC1	Pf growth 96h 5.22µM, Sm TGR block 25.1µM, Pf growth 48h 8.28µM
Cc1cc(C)cc(NC(=O)C(=O)NCC(c2ccc3c(c2)OCO3)N2CCN(C)CC2)c1 (centres undefined)	none (no result: Pf growth 96h, SARS PLP yeast, Pf growth 48h, HCV inhibitor)
